Drawing on PubChem BioAssay AID602481 (Broad Institute, 2012), this text covers inhibition for 63 compounds.

Where “and” joins values, the source holds several entries; their conditions need not be identical. Equal values may be shown once. About 340 (0.094%) of roughly 360,000 compounds were called active. Rule as the data show it: active = inhibition above about 40%; inconclusive = no clear call, values can overlap the other calls; inactive = below that. The list comes from a sample in which actives are over-represented; it also holds similar structures and randomly drawn compounds. The source holds several records for some structures; these can differ, active in one and inactive in another.

This experiment has as its system 7,8-diaminopelargonic acid synthase BioA (Mycobacterium tuberculosis). Put plainly: M. tuberculosis BioA enzyme inhibitors, primary screen, biochemical, plate reader, single point, HTS (AID 602481). The note with it: purified M. tuberculosis BioA enzyme, at 9.99 µM, stronger effect = higher value.
Consider `CN(C)CC(=O)Nc1ccc2c(c1)[C@H]1C[C@@H](CC(=O)NCc3ccc(Cl)cc3)O[C@@H](CO)[C@H]1O2`, for which the inhibition was 0.123% (inactive).

`CC(C)NC(=O)N(C)C[C@@H]1Oc2ccc(NC(=O)CCCCCC(=O)Nc3ccccc3N)cc2C(=O)N([C@@H](C)CO)C[C@H]1C`: the inhibition is -2.93% (inactive).

Regarding `O=C(c1ccccc1)N1CC[C@H]2[C@H](CO)Nc3ccc(-c4ccc(F)cc4)cc3[C@H]21`, the inhibition was -4.36% (inactive).

Take `C[C@H](CO)N1C[C@H](C)[C@@H](CN(C)CC2CCCCC2)Oc2ccc(NS(=O)(=O)c3cccs3)cc2CC1=O`: the inhibition is 3.51% (inactive).

For `C[C@@H]1CCCCO[C@H](CN(C)S(=O)(=O)c2cn(C)cn2)[C@@H](C)CN([C@@H](C)CO)C(=O)c2cc(NC(=O)CCC(F)(F)F)ccc2O1`, the inhibition is -0.672% (inactive).

Regarding `CC(C)Oc1ccc(Cc2n[nH]c(=S)n2Cc2ccccc2)cc1Cl`, the inhibition is 0.831% (inactive).

Consider `CCCNC(=O)N(C)C[C@H]1Oc2ncc(C#C[C@@H](C)O)cc2C(=O)N([C@@H](C)CO)C[C@@H]1C`, for which the inhibition is -0.359% (inactive).

Regarding `O=C(Nc1cccc(Cl)c1)N1C[C@@H]2[C@H](c3ccccc31)[C@H](CO)N2Cc1ccncc1`, the inhibition was -5.5% (inactive).

With `COCCNC(=O)C[C@H]1C=C[C@@H](NS(=O)(=O)c2ccc(C)cc2)[C@@H](CO)O1`, the inhibition was -2.72% (inactive).

With `O=C(CSc1n[nH]c(-c2cccnc2)n1)Nc1ccc(Cl)cc1`, the inhibition is 16.3% (inactive).

In the case of `O=C(CSc1ncn[nH]1)Nc1ccnc2ccccc12`, the inhibition was 1.08% (inactive).

On to `CN1CCC(=NNC(=O)c2ccc(N(Cc3ccc(Cl)cc3)S(C)(=O)=O)cc2)CC1`, for which the inhibition was -0.516% (inactive).

Regarding `C[C@H](CO)N1C[C@H](C)[C@@H](CN(C)Cc2ccccc2)Oc2ccc(NC(=O)CCCN(C)C)cc2C1=O`, the inhibition is -2.64% (inactive).

For the compound `COc1cccc(S(=O)(=O)N[C@H]2C=C[C@H](CC(=O)NCc3ccc(Cl)cc3)O[C@@H]2CO)c1`, the inhibition was -1.44% (inactive).

Regarding `COc1ccc(NC(=O)Nc2cccc3c2O[C@H](CN(C)S(=O)(=O)c2cn(C)cn2)[C@H](C)CN([C@@H](C)CO)C3=O)cc1`, the inhibition is 1.78% (inactive).

Take `C[C@@H]1CN([C@@H](C)CO)C(=O)Cc2cc(NC(=O)CCCCCC(=O)Nc3ccccc3N)ccc2O[C@H]1CN(C)Cc1ccc(Cl)c(Cl)c1`: the inhibition was -3.74% (inactive).

In the case of `CO[C@H]1CN(C)C(=O)c2ccc(NS(=O)(=O)c3cn(C)cn3)cc2OC[C@H](C)N(C)C[C@H]1C`, the inhibition is -1.67% (inactive).

With `C[C@H]1CN([C@@H](C)CO)S(=O)(=O)c2ccc(C#Cc3ccccc3)cc2O[C@H]1CN(C)S(=O)(=O)c1cn(C)cn1`, the inhibition was 0.612% (inactive).

In the case of `O=C(CSc1n[nH]c(-c2cccnc2)n1)Nc1ccnc2ccccc12`, the inhibition is 46% (active).

Consider `COc1ccc(NC(=O)Nc2ccc3c(c2)[C@H]2C[C@H](CC(=O)NC4CCCCC4)O[C@H](CO)[C@H]2O3)cc1`, for which the inhibition was 0.43% (inactive).

For the compound `Cc1n[nH]c(=O)n1-c1ccc(Oc2ccccc2)cc1`, the inhibition is -2.98% (inactive).

Turning to `Cc1ccc(S(=O)(=O)Nc2cccc3c2O[C@@H](CN(C)S(=O)(=O)c2cccs2)[C@@H](C)CN([C@@H](C)CO)C3=O)cc1`, the inhibition is 1.64% (inactive).

As to `C[C@H](CO)N1C[C@H](C)[C@@H](CN(C)S(=O)(=O)c2cn(C)cn2)Oc2c(NC(=O)C3CC3)cccc2C1=O`, the inhibition is -1.33% (inactive).

As for `Cc1ccc(S(=O)(=O)N(C)C[C@@H]2Oc3c(NC(=O)C4CC4)cccc3C(=O)N([C@H](C)CO)C[C@H]2C)cc1`, the inhibition is -0.505% (inactive).

In the case of `C[C@@H]1CN([C@H](C)CO)C(=O)c2cc(-c3ccccc3)cnc2O[C@H]1CN(C)C(=O)Nc1ccccc1`, the inhibition was 4.24% (inactive).

For the compound `O=C(C[C@@H]1CC[C@@H]2[C@H](COC[C@H](O)CN2S(=O)(=O)c2ccc(Oc3ccccc3)cc2)O1)NCCN1CCCCC1`, the inhibition is 9.19% (inactive).

Regarding `O=C(C[C@@H]1C=C[C@@H](NC(=O)C2CC2)[C@H](CO)O1)NCCCN1CCOCC1`, the inhibition is -6.18% (inactive).

With `CCC(=O)Nc1ccc2c(c1)C(=O)N(C)[C@@H]1CC[C@H](CC(=O)NCc3ccccc3)O[C@H]1CO2`, the inhibition is -0.647% (inactive).

As for `CN1c2ccc(-c3cccc(C#N)c3)cc2[C@@H]2[C@@H](CCN2C(=O)C2CCC2)[C@@H]1CO`, the inhibition was 1.18% (inactive).

For `O=C(CN1CCOCC1)N1CCCCN2[C@H](CO)[C@H](c3ccc(Br)cc3)[C@H]2C1`, the inhibition was 4.49% (inactive).

For `CN1c2ccc(-c3ccccc3F)cc2[C@H]2[C@H](CCN2C(=O)Cc2ccccn2)[C@H]1CO`, the inhibition is 6.26% (inactive).

With `Cc1ccc(S(=O)(=O)N(C)C[C@@H]2Oc3c(NC(=O)C4CC4)cccc3C(=O)N([C@H](C)CO)C[C@@H]2C)cc1`, the inhibition is -0.903% (inactive).

Take `CCc1c(C)nc(N2CCN(Cc3ccccc3)CC2)[nH]c1=O`: the inhibition was -0.075% (inactive).

For `COc1ccc(NC(=O)N(C)C[C@H]2OCCCC[C@@H](C)Oc3ccc(NC(=O)Nc4ccc5c(c4)OCO5)cc3C(=O)N([C@H](C)CO)C[C@@H]2C)cc1`, the inhibition was -1.28% (inactive).

Turning to `CC(=O)N(C)C[C@@H]1Oc2ncc(C#Cc3ccccn3)cc2C(=O)N([C@@H](C)CO)C[C@@H]1C`, the inhibition was -5.71% (inactive).

With `C[C@H]1CN([C@@H](C)CO)C(=O)CCCn2cc(nn2)CO[C@H]1CN(C)C(=O)Nc1cccc(C(F)(F)F)c1`, the inhibition was -3.91% (inactive).

Consider `CC(=O)c1ccc(N2CCN(CC(O)c3ccccc3)CC2)cc1` (stereo not drawn), for which the inhibition was 20.2% (inactive).

As to `Cc1ccc(Cn2c(C)c3cnn(CC(=O)NCCN4CCOCC4)c(=O)c3c2C)cc1`, the inhibition was 11.4% (inactive).

With `CO[C@H]1CN(C)C(=O)c2ccc(NC(=O)c3cccc(Oc4ccccc4)c3)cc2OC[C@@H](C)NC[C@H]1C`, the inhibition was 2.28% (inactive).

In the case of `COc1cc(OC)cc(-c2nc3nc(C)c(CCC(=O)NCc4ccco4)c(C)n3n2)c1`, the inhibition was -1.9% (inactive).

On to `COc1ccccc1-c1n[nH]nc1C1=CC(=O)CC(C)(C)C1`, for which the inhibition is -1.72% (inactive).

As to `CN1C(=O)c2cc(NC(=O)c3cccc(F)c3)ccc2OC[C@H]2O[C@@H](CC(=O)NCc3ccccc3Cl)CC[C@@H]21`, the inhibition was 0.94% (inactive).

In the case of `C[C@@H](O)C#Cc1ccc2c(c1)O[C@@H](CN(C)Cc1cccnc1)[C@@H](C)CN([C@@H](C)CO)S2(=O)=O`, the inhibition was 5.8% (inactive).

For `C[C@@H]1CN([C@@H](C)CO)C(=O)c2cc(NC(=O)CCCN(C)C)ccc2O[C@@H](C)CCCCO[C@H]1CN(C)C(=O)Nc1cccc2ccccc12`, the inhibition is -0.656% (inactive).

As to `CN(C)C(=O)C[C@H]1C=C[C@@H](NC(=O)c2ccc(F)cc2)[C@@H](CO)O1`, the inhibition was -0.406% (inactive).

Turning to `CN(C)C(=O)c1cccc(-c2ccc3c(c2)[C@H]2[C@H](CCN2C(=O)c2cccnc2)[C@H](CO)N3)c1`, the inhibition is 19.8% (inactive).

Regarding `O=C(NCCN1CCCC1)[C@@H]1N[C@@H]2c3ccc(-c4ccccc4)c(=O)n3C[C@@H]2[C@H]1CO`, the inhibition was -0.384% (inactive).

For `Cc1ccccc1S(=O)(=O)N(C)C[C@@H]1OCc2ccccc2-c2c(n(C)c3ccccc23)C(=O)N([C@H](C)CO)C[C@H]1C`, the inhibition is -1.26% (inactive).

For `O=c1[nH]c(N2CCN(Cc3ccc4c(c3)OCO4)CC2)nc2c1CCCC2`, the inhibition was 71.1% (active).

With `Cc1c2cnn(CC(=O)NCc3ccccn3)c(=O)c2c(C)n1Cc1ccc(Cl)cc1`, the inhibition is 86.8% (active).

In the case of `CCCN(C)C[C@@H]1Oc2ncc(C#CC3CC3)cc2C(=O)N([C@H](C)CO)C[C@H]1C`, the inhibition is -2.63% (inactive).

As to `C[C@H](CO)N1C[C@H](C)[C@@H](CN(C)S(=O)(=O)c2ccccc2)OCCCC[C@H](C)Oc2ccc(NC(=O)NC3CCCCC3)cc2C1=O`, the inhibition is -0.429% (inactive).

With `CCC(CO)Oc1cc(NC(=O)c2cccc(F)c2)c2ncn(C(C)C)c2c1` (stereo not drawn), the inhibition was 20.8% (inactive) and 67.8% (active).

For `Cc1ccc(Cn2c(C)c3cnn(CC(=O)NCc4ccccn4)c(=O)c3c2C)cc1`, the inhibition was 8.47% (inactive).

Regarding `CC(C)NC(=O)N(C)C[C@H]1Oc2c(NS(=O)(=O)c3ccc(Cl)cc3)cccc2C(=O)N([C@@H](C)CO)C[C@H]1C`, the inhibition was -1.39% (inactive).

With `CCCNC(=O)Nc1ccc2c(c1)C(=O)N(C)C[C@@H](OC)[C@@H](C)CN(C)[C@@H](C)CO2`, the inhibition is -0.7% (inactive).

`C[C@H]1CCCCO[C@H](CN(C)C(=O)CCC(F)(F)F)[C@@H](C)CN([C@@H](C)CO)C(=O)c2cc(NC(=O)Cc3ccccc3)ccc2O1`: the inhibition was 1.33% (inactive).

With `CCCN(C)C[C@@H]1OCc2cnnn2CCCC(=O)N([C@H](C)CO)C[C@@H]1C`, the inhibition is -0.996% (inactive).

On to `CO[C@@H](CN(C)C(=O)c1ccc2c(c1)OCO2)[C@@H](C)CN([C@H](C)CO)S(=O)(=O)c1ccccc1`, for which the inhibition was 3.78% (inactive).

As to `O=C(C[C@@H]1CC[C@@H]2[C@H](COC[C@@H](O)CN2S(=O)(=O)c2cccc(Cl)c2)O1)N1CCOCC1`, the inhibition is 0.133% (inactive).

For `C[C@@H]1CN([C@@H](C)CO)C(=O)c2c(c3ccccc3n2C)-c2ccccc2CO[C@H]1CN(C)S(=O)(=O)c1cccs1`, the inhibition is -2.08% (inactive).

`CCOC(=O)N1CCN(Cc2nc3c(c(=O)n(C)c(=O)n3C)n2Cc2ccccc2)CC1`: the inhibition was 4.21% (inactive).

Turning to `CN(C)CC(=O)N1[C@H](C(=O)NC2CCC2)[C@@H](CO)[C@@H]2Cn3c(ccc(-c4ccc(F)cc4)c3=O)[C@@H]21`, the inhibition is -3.07% (inactive).

As a reminder, the inhibition is the change of the read-out against control, counted positive when it falls.
